Screening results: PubChem, National Center for Advancing Translational Sciences (NCATS)
TCR activator = activates T cell receptor signaling; Potency, µM (series often up to 9.22 µM), without a hit: at the top dose activation of IL-2 secretion, hits mostly activators; primary human leukocytes, anti-CD3, IL-2 HTRF, 48 h; AID 504894; 330,000 tested, under 10 active; note: % of control where 0% means no effect
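TCR engagement came from a-CD3 beads alone, with compounds added to primary human leukocytes for 48 hr. Secreted IL-2 bridged europium cryptate- and d2-labelled anti-IL-2 antibodies, giving FRET emission at 665nm after 320nm excitation.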
Nrf2 activator = Nrf2 pathway activation | AREc32 ARE-luciferase reporter (MCF7-derived line), luminescence, 24 h | Potency, µM (doses to about 46.1 µM), for the others: top-dose activation, hits mostly activators | 410,000 tested, 0.31% active; note: potency is the fitted concentration of half-maximal effect; % of control where 0% means no effect; nearly all actives have a fitted effect of over 65% in size
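Reporter line AREc32 (ARE-Fluc), seeded overnight in OPTI-MEM with 5% FBS; compound pin-transferred, 24 hr at 37 deg C, 5% CO2; luminescent read-out.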
Nrf2 inh = inhibitors of Nrf2 signaling; A549 ARE-Fluc reporter, luciferase luminescence, 18-24 h; Potency, µM (top dose mostly 46 µM), inactives show at the highest dose activity change, negative = inhibition, most hits filed as inhibitors; 360,000 tested, 2.1% active; AID 504444; note: potency is the fitted concentration of half-maximal effect; % is set by controls: 0 for no effect and ±100 for the full control effect; nearly all actives have a fitted effect of over 60% in size
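Quantitative HTS in A549 cells stably bearing an antioxidant response element-firefly luciferase construct. Inhibition of Nrf2-driven transcription was scored by luminescence after 18-24 h of compound exposure at 37 °C.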
AT treatment = potential ataxia-telangiectasia treatments restoring KAP-1 phosphorylation; F2112 A-T fibroblasts, KAP-1 phosphorylation AlphaLISA; neocarzinostatin DNA damage 30 min before lysis; 320,000 tested, 0.19% active; Potency, µM (top dose mostly 57.5 µM), without a hit: top-dose activation, most hits filed as activators; note: potency is the fitted concentration of half-maximal effect; % of control where 0% means no effect; nearly all actives have a fitted effect of over 45% in size
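hTERT-immortalized A-T patient fibroblasts (F2112), 500 cells/well in OPTI-MEM, 1% FBS, got compounds for 60 min, then NCS for 30 min at 37C. Lysates were then assayed for phospho-KAP-1 by AlphaLISA (anti-pKAP1 donor, anti-KAP1 acceptor beads), 6 hr at 25C.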
A549 viability = kills or reduces viability of A549 cells in Nrf2 counter-screen | A549 ARE-Fluc cells, CellTiter-Fluor viability, 18-24 h | Potency, µM (highest dose often 46 µM), for inactives: at the highest dose activity change, negative = cytotoxicity, usual class: inhibitors | 390,000 tested, 0.16% active | AID 504648; note: potency is the fitted concentration of half-maximal effect; % is set by controls: 0 for no effect and ±100 for the full control effect
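A549 ARE_Fluc cells in 5% FBS OPTI-MEM were exposed to compounds in concentration-response for 18-24 h at 37 deg C. Viability was read by CellTiter-Fluor fluorescence (Ex 405/Em 525) after 30 min, before the luciferase read.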
CCT chaperon mod = modulators of cytosolic chaperonin (CCT/TRiC) activity | purified chaperonin ATPase assay, HTRF ADP detection, 30 min | activity change, % (test concentration not listed), hits read low | 360,000 tested, 0.3% active | AID 651819; in the data active = activity change below about -30%; note: % is set by controls: 0 for no effect and ±100 for the full control effect
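We incubate TRiC, 40 or 20 nM final, with library compounds at 76 uM and 10 uM ATP for 30 min at 37 °C. ADP formed is detected with Transcreener HTRF reagents after 30 min at room temperature.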
Numbers without * were called inactive; ? = inconclusive; nt = not tested or not shown; [ ] = another dose, or the depositor's remark. Hits are enriched below; roughly 2.6% of the tested compounds scored in any of these assays. Unless noted, calls come from the whole dose curve; as a rule, active = well fitted curve in the direction sought with a large enough effect; inconclusive = small, poorly fitted or top-dose-only effect, or another doubt; inactive = no such curve, though single readings can be large; an effect the other way counts as inactive or inconclusive.

SMILES | TCR activator | Nrf2 activator | Nrf2 inh | AT treatment | A549 viability | CCT chaperon mod
O=C(NN1CCOCC1)c1cccc(Cl)c1 | -3% | 0% | -18% | -3% | 0% | 0
COc1ccc(CN(Cc2ccccc2)C(=O)c2ccccc2)cc1COc1ccc(NC(C)=O)cc1 | nt | nt | 23µM* | nt | -18% | nt
Cc1ccc(C)c(N2CCN(C(=O)Nc3cn(CC(C)C)c(=O)c4ccccc34)CC2)c1 | nt | 0% | ? | nt | ? | nt
O=c1[nH]c(CN2CCN(c3ncccn3)CC2)nc2c(Br)cc(Br)cc12 | 5% | 0% | -4% | -13% | -1% | -1
O=C(Nc1ncc2c(n1)CC(c1ccccc1)CC2=O)c1ccco1 (stereo not given) | 3%[46.1 µM] | 14% | 10% | -2% | 2% | 1
O=C1C=CC(=O)N1CCCCCCCCCCN1C(=O)C=CC1=O | -1% | ? | 26µM* | nt | ? | -2
COc1ccc(/C=C/c2c([N+](=O)[O-])c(=O)n(C)c(=O)n2C)c(OC)c1 | 0% | 3% | -15% | 6% | 4% | -2
S=C(N/N=C/c1ccc2ncccc2c1)Nc1ccccc1 | 2% | 0% | 13µM* | 0% | 3% | 1
CCOC(=O)c1c(C)oc2c1c(C=NCCC(=O)O)c(O)c1ccccc12 | 2% | 5% | 21µM* | -10% | ? | 1
CN(Cc1cc(Cl)cc(Cl)c1)CC(C(=O)c1ccccc1)c1ccccc1 (stereo not given) | -2% | 11µM* | -8% | nt | 11% | -1
COc1cn(CC(=O)Nc2ccc(C)cc2)c(CN2CCCCC2)cc1=O | nt | 0% | nt | nt | -1% | nt
CCSc1ncc(Cl)c(C(=O)Nc2ccc(S(=O)(=O)N3CCC(C)CC3)cc2)n1 | nt | -1% | ? | nt | 16% | nt
Cc1cccc(C)c1OCC(=O)Nc1cccc(S(=O)(=O)N2CCCC2)c1 | -1% | 0% | 15µM* | 20% | -13% | -1
COCCn1c(C)cc(O)c(C(c2ccccc2)N2CCN(C)CC2)c1=O (stereo not given) | nt | 0% | nt | nt | -12% | nt
O=C(Cc1ccccc1)N/N=C/c1cccnc1 | 3% | -1% | 0% | -5% | -4% | 0
Cc1nn(C)cc1CN(C)C(=O)c1nn2c(c1Cl)NC(c1cccs1)CC2C(F)(F)F (stereo not given) | -6% | 0% | 16µM* | -1% | -5% | 1
COc1ccc(CN2CCN(C(=O)C3CCN(S(=O)(=O)c4cccs4)CC3)CC2)c(OC)c1OC | -4% | 0% | 15µM* | -3% | -4% | 1
NC(c1ccccc1)c1ccncc1 (stereo not given) | nt | -1% | 5% | 3% | -2% | -43*
CSc1cccc(NS(=O)(=O)c2ccc3c(c2)oc(=O)n3C)c1 | 6% | -1% | 26µM* | 5% | -5% | 2
N#Cc1nc(-c2ccc(OCc3ccccc3Cl)cc2)oc1N1CCCCCC1 | nt | nt | -11% | nt | 0% | nt
COc1cccc(CSc2nc3n(n2)C(CC(C)C)C(C(=O)Nc2ccccc2OC)=C(C)N3)c1 (stereo not given) | nt | 0% | nt | nt | -10% | nt
NC(=NCCc1ccccc1)NS(=O)(=O)c1ccc(F)cc1 | 5%[46.1 µM] | 0% | -9% | 10% | 3% | -1
CC(C)CC(OC(=O)CNC(=O)c1ccccc1)C(=O)Nc1cc(C(F)(F)F)ccc1Cl (stereo not given) | nt | nt | -3% | nt | -8% | nt
CCCCN(C)C(=O)CN1C(=O)CCn2nc(-c3cn(C)c4ccccc34)cc21 | nt | 3% | nt | nt | 10% | nt
COc1ccc(C2CC(c3ccccc3)=NN2c2ccc(S(N)(=O)=O)cc2)cc1OC (stereo not given) | -1% | -1%[9.22 µM] | ? | 29% | 0% | -1
COc1ccc(-c2csc(NC(=O)CSCc3c(C)noc3C)n2)cc1OC | 2% | 3% | 23µM* | 7% | -8% | -2
COC1=C(N)C(=O)c2nc(-c3nc(C(=O)O)c(C)c(-c4ccc(OC)c(OC)c4O)c3N)ccc2C1=O | -15% | -4% | 0.073µM* | 0.71µM* | 2.6µM* | -2
COc1ccc(/C=N\NC(=O)c2ccccc2F)cc1COc1ccc(F)cc1 | -5% | 0% | -15% | 11% | 1% | -3
